Calls of active or inactive are those of the source. Unless noted, no rule for the calls is given here.
How the values were obtained:
[1] = compounds binding Alexa647 anti-His antibody – biochemical, small-molecule microarray, 635 nm fluorescence, artefact control for SMM control protein annotation, primary screen (AID 1128); details: higher = more signal;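 also: score merges feature fluorescence with signal-to-noise for each printed compound spot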
[2] = test system: Human papillomavirus type 1a E7 protein (residues 1-88); assay: HPV1a E7 small-molecule binders, primary screen, biochemical, small-molecule microarray, residues 1-88, 635 nm (AID 1129); details: small-molecule microarray binding, fluorescence 635 nm; higher = more signal
[3] = target: Focal adhesion kinase 1 (Homo sapiens) (UniProt Q05397); assay: PTK2 protein binding on printed compound slides – biochemical, small-molecule microarray, 635/667 nm fluorescence, BSA, DTT, primary screen (AID 1130); details: 635 nm fluorescence, higher = more signal;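 also: composite of spot emission at 667 nm and signal to noise over triplicate slides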
Sequence of Focal adhesion kinase 1 (Homo sapiens) (Q05397 whole entry, looked up): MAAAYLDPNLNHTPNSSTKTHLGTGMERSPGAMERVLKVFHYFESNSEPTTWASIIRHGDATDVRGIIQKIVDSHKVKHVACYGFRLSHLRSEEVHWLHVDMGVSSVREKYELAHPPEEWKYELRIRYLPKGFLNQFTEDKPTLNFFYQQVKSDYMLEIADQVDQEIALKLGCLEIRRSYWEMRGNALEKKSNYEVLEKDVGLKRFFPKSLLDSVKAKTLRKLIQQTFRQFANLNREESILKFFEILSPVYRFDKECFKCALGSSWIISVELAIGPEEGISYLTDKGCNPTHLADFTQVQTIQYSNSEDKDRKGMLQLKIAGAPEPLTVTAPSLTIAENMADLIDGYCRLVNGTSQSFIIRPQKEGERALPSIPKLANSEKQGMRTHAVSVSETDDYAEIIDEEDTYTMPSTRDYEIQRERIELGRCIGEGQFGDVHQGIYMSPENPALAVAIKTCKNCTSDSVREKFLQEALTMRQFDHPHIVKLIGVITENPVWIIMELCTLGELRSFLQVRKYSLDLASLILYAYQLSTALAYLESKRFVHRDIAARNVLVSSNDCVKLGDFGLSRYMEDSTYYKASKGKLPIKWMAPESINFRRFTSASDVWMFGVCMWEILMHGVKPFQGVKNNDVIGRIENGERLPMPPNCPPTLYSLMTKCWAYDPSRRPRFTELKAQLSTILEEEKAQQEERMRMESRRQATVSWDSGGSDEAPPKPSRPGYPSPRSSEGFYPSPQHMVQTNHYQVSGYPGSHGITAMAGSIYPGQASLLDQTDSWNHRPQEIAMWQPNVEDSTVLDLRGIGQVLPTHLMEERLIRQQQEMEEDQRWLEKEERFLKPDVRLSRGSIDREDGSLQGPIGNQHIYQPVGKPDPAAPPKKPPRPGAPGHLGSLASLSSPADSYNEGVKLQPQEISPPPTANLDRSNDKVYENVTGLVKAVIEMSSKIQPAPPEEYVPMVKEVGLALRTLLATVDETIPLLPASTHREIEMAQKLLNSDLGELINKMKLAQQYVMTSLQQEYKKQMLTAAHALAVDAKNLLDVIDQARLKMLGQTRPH

[4] = test system: Fibrinogen (Alexa647-labelled); assay: Alexa647-fibrinogen binding to printed small molecules – biochemical, small-molecule microarray, 635/667 nm fluorescence, artefact control for SMM control-protein annotation, profiling panel (AID 1131); details: fibrinogen-A647 binding fluorescence, higher = more signal;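 also: z-score merges 667 nm fluorescence with per-spot signal-to-noise over triplicate slides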
[5] = target: Follistatin (Homo sapiens) (UniProt P19883); assay: FST protein binding to printed compounds – biochemical, small-molecule microarray, 635/667 nm fluorescence, primary screen (AID 1132); details: 635 nm fluorescence, higher = more signal
Sequence of Follistatin (Homo sapiens) (P19883 whole entry, looked up): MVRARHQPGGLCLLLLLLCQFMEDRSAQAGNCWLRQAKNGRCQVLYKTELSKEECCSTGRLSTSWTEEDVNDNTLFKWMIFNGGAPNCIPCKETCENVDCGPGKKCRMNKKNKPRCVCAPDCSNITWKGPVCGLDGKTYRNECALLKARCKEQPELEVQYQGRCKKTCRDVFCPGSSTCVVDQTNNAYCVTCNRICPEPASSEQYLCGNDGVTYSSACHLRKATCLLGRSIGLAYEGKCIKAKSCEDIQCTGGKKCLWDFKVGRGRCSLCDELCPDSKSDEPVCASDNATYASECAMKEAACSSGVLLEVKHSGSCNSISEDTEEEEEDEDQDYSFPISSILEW

[6] = target: Fibroblast growth factor 2 (Homo sapiens) (UniProt P09038); assay: basic fibroblast growth factor binding to printed compounds – biochemical, small-molecule microarray, 635/667 nm fluorescence, primary screen (AID 1133); details: FGF2, fluorescence 635/667, higher = more signal
Sequence of Fibroblast growth factor 2 (Homo sapiens) (P09038 whole entry, looked up): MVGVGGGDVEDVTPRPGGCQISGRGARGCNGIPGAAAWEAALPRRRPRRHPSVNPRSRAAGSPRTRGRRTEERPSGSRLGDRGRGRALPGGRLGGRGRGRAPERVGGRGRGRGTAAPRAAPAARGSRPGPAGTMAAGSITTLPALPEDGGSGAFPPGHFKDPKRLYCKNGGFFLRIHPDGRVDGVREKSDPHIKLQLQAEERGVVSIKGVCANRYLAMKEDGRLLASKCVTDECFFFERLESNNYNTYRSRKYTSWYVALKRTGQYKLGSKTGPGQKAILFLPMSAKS

[7] = JC-1 mitochondrial potential readout, lung cancer cells – cell-based, A549, JC-1 fluorescence, basal, 24 h, 100 nL, profiling panel (AID 1138); details: higher = more signal;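 also: A549 lung adenocarcinoma cells under basal conditions with no added stimulus; test concentration not given here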
Lefty1 = Lefty1 protein binding to printed compounds – biochemical, small-molecule microarray, 635/667 nm fluorescence, primary screen (AID 1139); details: fluorescence 635/667, higher = more signal
[8] = test system: wheat germ agglutinin (Triticum aestivum), Alexa647-labelled; assay: Alexa647-WGA lectin binding to printed small molecules – biochemical, small-molecule microarray, 635/667 nm fluorescence, artefact control for SMM control-protein annotation, profiling panel (AID 1140); details: WGA-A647 binding, 635 nm fluorescence, higher = more signal;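 also: score merges 667 nm feature emission with signal to noise over triplicate slides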
[9] = target: Luciferin 4-monooxygenase (Photinus pyralis) (UniProt P08659); assay: inhibition of purified Photinus pyralis luciferase – biochemical, luminescence, purified enzyme, 2006 set, primary screen (AID 1141); details: purified firefly luciferase, SteadyGlo luminescence, 30 min; higher = more signal, called active from +8 up or from −8 down;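 also: cell-free assay with purified firefly luciferase at 100 ng per well in PBS; test concentration not given here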
Sequence of Luciferin 4-monooxygenase (Photinus pyralis) (P08659 whole entry, looked up): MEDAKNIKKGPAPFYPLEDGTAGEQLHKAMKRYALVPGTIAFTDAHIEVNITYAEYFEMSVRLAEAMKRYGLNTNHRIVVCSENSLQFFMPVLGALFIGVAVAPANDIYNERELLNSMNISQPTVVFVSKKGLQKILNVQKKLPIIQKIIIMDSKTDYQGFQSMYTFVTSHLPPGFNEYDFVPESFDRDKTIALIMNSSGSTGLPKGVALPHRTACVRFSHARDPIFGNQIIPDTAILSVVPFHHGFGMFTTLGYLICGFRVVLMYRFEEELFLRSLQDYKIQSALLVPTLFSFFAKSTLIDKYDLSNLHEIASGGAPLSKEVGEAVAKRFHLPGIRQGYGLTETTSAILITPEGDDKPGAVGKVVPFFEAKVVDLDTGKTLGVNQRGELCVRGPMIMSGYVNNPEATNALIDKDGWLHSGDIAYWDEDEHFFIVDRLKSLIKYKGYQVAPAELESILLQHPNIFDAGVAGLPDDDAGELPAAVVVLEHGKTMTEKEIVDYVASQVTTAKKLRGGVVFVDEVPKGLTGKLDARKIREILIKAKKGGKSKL

[10] = test system: Wnt5a (protein binding on small-molecule microarray); assay: small molecules binding Wnt5a protein – biophysical, small-molecule microarray, 635/667 nm fluorescence, primary screen (AID 1142); details: 635 nm fluorescence, higher = more signal;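 also: fluorescence read at 667 nm with signal to noise per printed feature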
[11] = ATP-based viability of Huh7 replicon cells – cell-based, CellTiter-Glo luminescence, basal, 48 h, cytotoxicity control for HCV replication inhibitor project, primary screen (AID 1143); details: higher = more signal, called active from +8 up or from −8 down;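 also: Huh7 hepatoma cells carrying a hepatitis C replication reporter with no stimulus; test concentration not given here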
[12] = Pseudomonas biofilm growth suppression – PAO1 strain, BacTiter-Glo luminescence, LB-PBS, primary screen (AID 1144); details: P. aeruginosa PAO1 biofilm, 12 h, higher = more signal
[13] = basal CRE-LacZ reporter activity in PC12 – cell-based, unstimulated, primary screen (AID 1145); details: no forskolin, luminescence, 4.5 h, higher = more signal, called active from +8 up or from −8 down
[14] = forskolin-driven CRE-LacZ activity in PC12 – cell-based, CRE-LacZ reporter, forskolin-stimulated, primary screen (AID 1146); details: luminescence, 4.5 h, higher = more signal, called active from +8 up or from −8 down;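 also: PC12 cells with 6xCRE LacZ reporter stimulated by forskolin 10 µM; beta-galactosidase reporter signal reflecting CREB driven transcription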
[15] = target: Streptavidin (Streptomyces avidinii) (UniProt P22629); assay: compounds binding control protein streptavidin – biophysical, small-molecule microarray, 635/667 nm fluorescence, artefact control for SMM compound annotation, primary screen (AID 1147); details: higher = more signal;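 also: signal reflects streptavidin binding to arrayed compounds as a control protein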
Sequence of Streptavidin (Streptomyces avidinii) (P22629 whole entry, looked up): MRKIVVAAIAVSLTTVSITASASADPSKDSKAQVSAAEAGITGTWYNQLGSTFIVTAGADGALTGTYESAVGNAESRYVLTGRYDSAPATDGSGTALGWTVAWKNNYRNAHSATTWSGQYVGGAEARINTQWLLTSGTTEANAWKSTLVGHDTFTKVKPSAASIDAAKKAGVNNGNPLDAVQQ

[16] = probe aInhba binding on compound microarray – biochemical, small-molecule microarray, 635/667 nm fluorescence, primary screen (AID 1148); details: higher = more signal;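 also: score merges 667nm spot fluorescence with signal-to-noise for antibody binding to printed compounds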
Torsin-1A (Homo sapiens) [17] = target: Torsin-1A (Homo sapiens) (UniProt O14656); assay: TOR1A wild-type binding on microarray – cell lysate, small-molecule microarray, lysate, 635/667 nm, primary screen (AID 1149); details: COS7 hTOR1A-WT lysate, 635 nm fluorescence, higher = more signal
Sequence of Torsin-1A (Homo sapiens) (O14656 whole entry, looked up): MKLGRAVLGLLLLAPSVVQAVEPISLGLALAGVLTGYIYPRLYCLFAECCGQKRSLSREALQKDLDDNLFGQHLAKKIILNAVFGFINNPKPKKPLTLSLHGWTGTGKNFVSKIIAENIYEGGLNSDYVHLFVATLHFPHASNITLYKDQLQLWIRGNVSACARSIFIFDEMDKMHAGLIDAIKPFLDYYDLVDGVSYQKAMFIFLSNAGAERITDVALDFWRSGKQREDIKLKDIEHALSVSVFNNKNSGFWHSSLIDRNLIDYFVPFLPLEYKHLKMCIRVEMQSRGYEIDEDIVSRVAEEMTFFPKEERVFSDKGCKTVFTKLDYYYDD

Torsin-1A (Homo sapiens) [18] = target: Torsin-1A (Homo sapiens) (UniProt O14656); assay: torsin A mutant lysate binding on microarrays – cell lysate, small-molecule microarray, COS7 lysate, 635/667 nm fluorescence, primary screen (AID 1150); details: COS7 hTOR1A mutant lysate, 635 nm fluorescence, higher = more signal;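 also: score pools 667 nm emission and signal to noise measuring lysate protein binding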
[19] = test system: Sonic hedgehog protein (Shh); assay: Sonic hedgehog microarray binding compounds – biochemical, small-molecule microarray, 635/667 nm fluorescence, primary screen (AID 1151); details: 635 nm fluorescence, higher = more signal;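 also: Shh protein binding to compounds spotted on small-molecule microarray slides; score combines spot fluorescence intensity with signal-to-noise across triplicate slides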

SMILES | composite z-score [1] | composite z-score [2] | composite z-score [3] | composite z-score [4] | composite z-score [5] | composite z-score [6] | z-score [7] | composite z-score (Lefty1) | composite z-score [8] | z-score [9] | composite z-score [10] | z-score [11] | z-score [12] | z-score [13] | z-score [14] | composite z-score [15] | composite z-score [16] | composite z-score (Torsin-1A (Homo sapiens) [17]) | composite z-score (Torsin-1A (Homo sapiens) [18]) | composite z-score [19]
CCOC(=O)C=Cc1ccccc1O | 0.712 | 0.923 | -0.0156 | 0.881 | 0.79 | 0.292 | -1.47 | 0.175 | 0.404 | -0.532 (inactive) | 0.0265 | -4.76 (inactive) | -0.203 (inactive) | -0.471 (inactive) | -0.586 (inactive) | 0.486 | 0.0051 | 0.399 | 0.146 | 0.158
CCC(CC)C(O)C1C=CC2C(=O)N(c3ccccc3)C(=O)C2N1Nc1ccc([N+](=O)[O-])cc1 (stereo not given) | 0.838 | 1.23 | 1.19 | 0.895 | 0.081 | -0.348 | -1.38 | 0.138 | 1.11 | 1.14 (inactive) | 0.205 | 0.0373 (inactive) | -0.639 (inactive) | -0.62 (inactive) | -0.68 (inactive) | 0.754 | 0.124 | 0.273 | 0.427 | 0.179
CCCCCCCCCCC(O)C1C=CC2C(=O)N(c3ccccc3)C(=O)C2N1Nc1ccccc1F (stereo not given) | 0.0112 | 0.399 | 0.674 | 0.415 | -0.348 | -0.591 | -0.127 | -0.833 | 0.472 | 0.422 (inactive) | -0.13 | 0.325 (inactive) | -0.425 (inactive) | -1.09 (inactive) | 0.476 (inactive) | 0.282 | 0.0074 | -0.35 | -0.524 | -0.992
CN1C(=O)C2C(C1=O)C1C=C(CCCO)C2C(C2CC2)N1Cc1cc2c(cc1Br)OCO2 (stereo not given) | 2.92 | 0.788 | 0.481 | 0.919 | 0.4 | 0.0867 | -0.401 | 0.317 | 0.555 | -0.0255 (inactive) | 0.0949 | -1.57 (inactive) | -0.0766 (inactive) | 1.26 (inactive) | 2.6 (inactive) | 0.838 | 0.0569 | 1.2 | 1.5 | 0.265
Cc1ccc(S[C@]2(C(=O)NCC(C)C)CC(=O)N(C3Cc4ccccc4C3)[C@@H]2c2ccc(CO)cc2I)cc1 | -0.258 | 0.27 | -0.199 | -1.13 | -0.615 | -1.02 | -0.244 | -1.38 | -0.463 | -0.063 (inactive) | -0.305 | -0.552 (inactive) | 0.491 (inactive) | 0.389 (inactive) | 1.42 (inactive) | -1.21 | -0.182 | -0.284 | -0.183 | -0.51
CCOC(=O)C=Cc1cc(F)ccc1O | 0.354 | -0.166 | 0.727 | -0.333 | 0.0875 | 0.0013 | -1.8 | -0.471 | 0.0203 | 0.701 (inactive) | 0.139 | -4.58 (inactive) | -0.557 (inactive) | 0.276 (inactive) | -0.804 (inactive) | 0.761 | 0.0705 | 0.165 | 0.448 | -0.587
COc1cc(C(O)C2C=CC3C(=O)N(Cc4ccccc4)C(=O)C3N2n2cnnc2)cc(OC)c1OC (stereo not given) | 0.941 | 0.869 | 0.498 | 0.912 | 0.448 | 0.405 | -0.417 | -0.493 | 1.15 | -2.17 (inactive) | 0.388 | -0.429 (inactive) | -1.77 (inactive) | 0.636 (inactive) | -0.634 (inactive) | 0.267 | 0.255 | 0.683 | 0.671 | 0.131
CCOC(=O)C1=CCN(S(=O)(=O)c2ccc(C)cc2)C1c1ccccc1 (stereo not given) | 0.843 | 1.2 | 0.656 | 0.609 | 0.467 | 0.835 | 0.942 | 0.0842 | 0.652 | 1.75 (inactive) | 0.0881 | -3.3 (inactive) | 0.498 (inactive) | -0.284 (inactive) | -1.12 (inactive) | 0.388 | 0.141 | 0.355 | 0.302 | 0.598
COc1ccc([Si](C)(C)[C@H]2[C@H](CC(=O)N3Cc4ccccc4C[C@H]3CO)O[C@@]3(C(=O)N(Cc4ccc(N5C(=O)c6cccc7cccc5c67)cc4)c4ccccc43)[C@@H]2C)cc1 | 0.33 | 1.15 | 1.28 | 0.405 | 1.07 | 1.37 | 1.34 | 1.01 | 0.237 | 0.0376 (inactive) | -0.108 | -4.09 (inactive) | -0.67 (inactive) | 1.04 (inactive) | -1.35 (inactive) | 0.294 | 0.0102 | -0.0784 | 0.837 | 1.66
C=C(COC)/C(=C/C[C@@H](OC(C)=O)c1ccc(CO)o1)c1cc(C(=O)OC)ccc1OC | 0.291 | 0.091 | -0.198 | -0.341 | 0.758 | -0.314 | 0.173 | 0.933 | -0.188 | -1.53 (inactive) | -0.0561 | 0.0759 (inactive) | -0.921 (inactive) | -0.0602 (inactive) | 1.12 (inactive) | -0.367 | -0.0933 | -0.5 | 0.666 | 1.64

Reference: PubChem BioAssay
